# Screening results from PubChem.
# TSHR ag = activates the human thyroid stimulating hormone receptor | P16473 | HEK293-CNG-TSHR cells (CNG channel as cAMP sensor), membrane potential dye, cAMP | Potency, µM (highest dose often 57.1 µM), for the others: at the highest dose activation, most hits filed as activators | hit rate 0.48% among 73,000; active = well fitted activation curve with a large enough effect in the main read-out, with a control signal flat, not every such curve was filed as active; inconclusive = small, poorly fitted or top-dose-only effect, or a change in a side signal; inactive = no such curve, though single readings can be large or run the other way; % of control where 0% means no effect;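 note: the control signal comes from parental cells without the receptor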
# Target sequence (P16473 whole entry, looked up): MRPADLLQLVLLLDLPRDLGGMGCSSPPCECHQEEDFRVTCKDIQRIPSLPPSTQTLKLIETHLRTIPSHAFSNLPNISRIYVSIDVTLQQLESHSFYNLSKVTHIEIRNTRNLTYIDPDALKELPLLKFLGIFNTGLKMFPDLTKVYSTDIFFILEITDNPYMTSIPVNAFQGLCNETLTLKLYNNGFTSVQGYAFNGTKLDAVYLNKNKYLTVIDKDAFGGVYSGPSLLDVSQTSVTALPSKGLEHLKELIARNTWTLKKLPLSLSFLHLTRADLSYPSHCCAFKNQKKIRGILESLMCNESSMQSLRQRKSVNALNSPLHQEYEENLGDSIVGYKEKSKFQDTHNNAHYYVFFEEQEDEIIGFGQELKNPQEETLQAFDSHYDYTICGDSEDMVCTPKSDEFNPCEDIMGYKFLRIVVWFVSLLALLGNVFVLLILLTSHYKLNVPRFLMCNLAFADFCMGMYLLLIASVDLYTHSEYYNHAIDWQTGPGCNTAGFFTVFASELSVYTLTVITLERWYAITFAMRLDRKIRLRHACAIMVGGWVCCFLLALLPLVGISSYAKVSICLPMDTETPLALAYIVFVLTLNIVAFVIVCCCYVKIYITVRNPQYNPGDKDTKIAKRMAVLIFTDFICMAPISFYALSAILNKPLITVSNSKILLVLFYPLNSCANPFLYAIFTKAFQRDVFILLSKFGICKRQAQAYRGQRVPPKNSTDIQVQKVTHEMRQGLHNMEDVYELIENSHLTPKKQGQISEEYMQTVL
#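 HEK 293 cells stably expressing TSHR and a modified CNG channel, with CNG-only parental cells as counterscreen, were preloaded 60 min at room temperature with membrane potential dye containing 100 uM RO 20-1724. Compound exposure was 30 min, and depolarization was read as fluorescence at 590 nm.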
# Bst PK mod = modulators of Bacillus stearothermophilus pyruvate kinase. hit rate 1.2% among 51,000. purified pyruvate kinase, luminescence ATP production; ribose 5-phosphate activator present at AC10. Potency, µM; in the data active = potency below about 11 µM; inconclusive = mostly about 12 µM to 25 µM;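 the screen sought inhibitors and activators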;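 note: scaled between full activation by ribose 5 phosphate and full inhibition by luteolin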
# Luciferase inh = firefly luciferase inhibition; P08659; purified firefly luciferase, luminescence, 8 min; Potency, µM (highest dose often 57.1 µM), for inactives: at the highest dose activity change, negative = inhibition, most hits filed as inhibitors; hit rate 2.2% among 72,000; AID 411; note: % is set by controls: 0 for no effect and ±100 for the full control effect; nearly all actives have a fitted effect of over 40% in size
#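 Here, luciferase activity is measured as luminescence following an 8 min room-temperature reaction at 10 uM ATP, pH 7.2. Every library sample is titrated.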
# HEK293 cAMP ctrl = parental HEK293 cAMP activation (counter-screen). parental HEK293 CNG cAMP sensor, membrane potential fluorescence. Potency, µM (titrated, usually from 57.1 µM), for inactives: at the highest dose activation, usual class: activators. hit rate 2.5% among 73,000; note: % of control where 0% means no effect; nearly all actives have a fitted effect of over 55% in size
#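 Parental HEK 293 cells stably expressing a cAMP-gated CNG channel were loaded with membrane potential dye containing 100 uM RO 20-1724 for 60 min. Compound added for 30 min; depolarization read as fluorescence intensity at 590 nm.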
# An asterisk follows results filed as active; i = inactive; ? = inconclusive; . = not tested or not shown; [ ] = dose if it differs, or a comment. Rows were chosen to be rich in hits. Some 5.2% of all compounds tested hit in one or more screens of this group. Unless noted, calls come from the whole dose curve; as a rule, active = well fitted curve in the direction sought with a large enough effect; inconclusive = small, poorly fitted or top-dose-only effect, or another doubt; inactive = no such curve, though single readings can be large; an effect the other way counts as inactive or inconclusive. Potency is the fitted concentration of half-maximal effect.
SMILES,TSHR ag,Bst PK mod,Luciferase inh,HEK293 cAMP ctrl
O=C(NC1CCCCC1)N(Cc1ccccc1)Cc1ccco1,?,.,0%,16µM*
COC(=O)[C@H](Cc1ccccc1)NC(=O)[C@]1(C)C[C@H]1[C@H](NC(=O)OCc1ccccc1)c1ccccc1,?,.,.,5µM*
CN1CCN(c2ccc(NC(=O)c3ccc4c(c3)OCO4)cc2)CC1,-8%,.,25µM*,-6%
Nn1c(-c2cccs2)nc2sc3c(c2c1=O)CCCC3,?,?,16µM*,?
Cc1ccc(NC(=O)CN2CC(C)SC2=NC2CCCCC2)cc1 (stereo unspecified),-6%,>57,0%,15%
O=C(c1ccc2c(c1)OCO2)N1CCN(c2ccc(Cl)cc2)CC1,.,.,-1%,6%
O=C1Nc2ccccc2[C@]1(O)Cc1ccccn1,-3%[11.4 µM],.,3%[11.4 µM],-3%[11.4 µM]
COC(=O)c1cccc(NC(=O)c2cc3sccc3n2C)c1,?,.,?,13µM*
COC(=O)c1ccccc1CCC(C)=O,6%,>57,-1%,3%
CCOC(=O)C1CCCN(C(=O)c2cn(C)c(=O)c3cc(OC)c(OC)cc23)C1 (stereo unspecified),1%,>57,0%,-3%
O=C(CN1C(=O)COc2ccccc21)N(Cc1cccnc1)Cc1cccc(F)c1,?,>57,2%,16µM*
NC(=O)c1ccc(-c2ncc(-c3ccccc3)o2)cc1,6%[11.4 µM],4*,13µM*,7%
CCCCn1c(CN(Cc2ccccc2)Cc2ccccc2)nc2c1c(=O)n(C)c(=O)n2C,?,>57,-3%,?
COC(=O)c1cc2ccccc2c(=O)s1,2%,>57,2%,5%
COc1ccc(-c2cn3cc(C)ccc3n2)cc1OC,12%,1.8*,2.5µM*,17%
COCCn1nnnc1C(c1ccc(OC)cc1)N1CCN(c2ccccc2F)CC1 (stereo unspecified),?,>57,3%,?
CCOc1ncccc1C(=O)Nc1ccc(-c2cn3ccsc3n2)cc1,7%,>57,0%,5%
Cc1cc(C)c(C#N)c(SCC(=O)CC(=O)OC(C)C)n1,?,>57,0%,25µM*
O=C(Nc1cccc(-c2cn3ccsc3n2)c1)c1ccccc1,1%,i,25µM*,-4%
Brc1ccc2c(c1)c1nc3ccccc3nc1n2CCN1CCOCC1,-29%,.,-3%,14%
COc1ccc(Nc2cc(C(=O)NCCCN3CCN(C)CC3)c3ccccc3n2)cc1OC,?,i,25µM*,?
COc1ccc(NC(=O)Nc2nnc(N3CCCCC3C)s2)cc1OC (stereo unspecified),-1%,.,16µM*,15%
CC(C)OCCCNC(=O)c1c(N)n(/N=C/c2ccccn2)c2nc3ccccc3nc12,?,>57,2%,10µM*
CCOc1ccc2nc(NC(=O)c3ccc(S(=O)(=O)N4CCOCC4)cc3)sc2c1,-6%[11.4 µM],>57,0%,10%
CNC(=O)[C@H](C)[C@H]1C[C@]1(C)[C@H](NC(=O)OCc1ccccc1)c1ccccc1,?,.,.,6.3µM*
SMILES,TSHR ag,Bst PK mod,Luciferase inh,HEK293 cAMP ctrl
Cc1nnc(SC(C)C(=O)NCC2CCCO2)n1-c1ccccc1 (stereo unspecified),5%,>57,2%,-3%
O=C(Nc1ccc(-c2cn3ccsc3n2)cc1)C1COc2ccccc2O1 (stereo unspecified),5%,.,-24%,-5%
COc1ccc(-c2nc3ccccc3s2)cc1O,-3%,0.64*,1µM*,-3%
Cc1nc(SCC(=O)Nc2ccccc2)c2oc3ccccc3c2n1,16µM*,>57,1%,27%
COc1cc(NC(=O)c2ccc(S(=O)(=O)N(C)C)cc2)cc(OC)c1OC,-6%,.,2%,8%
CCCS(=O)(=O)NCc1cn2c(C)csc2n1,?,.,-14%,?
CCCCOC(=O)CSc1nc2c(cc1C#N)C(=O)CC(C)(C)C2,?,>57,0%,20µM*
COc1cccc(C(=O)Nc2ccc(NC(=O)C3CC3)cn2)c1,-4%,.,7.9µM*,-3%
O=C(OCc1nnc(-c2ccccc2)o1)c1ccco1,2%,.,-11%,15%
Cc1ccc(-c2nnc3ccc(SCC(=O)Nc4cc(C)on4)nn23)cc1,3%[11.4 µM],>57,2%,-3%
COc1cccc(/C=C/c2ccncc2)c1OC,9%[11.4 µM],.,-15%,5%
